Compounds without any hit were thinned out: in the full panel of roughly 83,000, 20% have a hit.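 Percent growth is the endpoint: 0 to 100 indicates growth inhibition (40 means 60% inhibition), 0 means no net growth, and negative values indicate cell death.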 Active and inactive are the calls of the source.

The test system of the assay is ACHN renal. Nature of the assay: NCI-60 one-dose screen, 48 h (100 = growth as untreated, 0 = no growth, -100 = all killed). Conditions: 10 µM unless noted. As for the experimental part: Growth inhibition of the ACHN human tumor cell line is measured as a screen for anti-cancer activity. Cells are grown in 96 well plates and exposed to the test compound for 48 hours. Compounds are tested at a single concentration, which is 10^-5 M for most compounds. The reported endpoint is percent growth (GI% or GIPRCNT), where numbers from 0 - 100% represent growth inhibition, and numbers from -100% - 0 represent cell death. For example, a value of 40 represents 60% growth inhibition. A value of 0 means no net growth occurred over the course of the experiment. A value of -40 indicates 40% of cells at the beginning of the experiment died by the end of the experiment. A value of -100 means all cells are dead at the end of the experiment.
NCI-60 Human Tumor Cell Lines Screen was performed using the standard one-dose NCI protocol, which is described in more detail at https://dtp.cancer.gov/discovery_development/nci-60/default.htm.
Compounds with GIPRCNT values below 10 were considered active. Activity score was based on GIPRCNT using the following formula: […]
Score is 0 for GIPRCNT values of 100 or above, 50 for GIPRCNT values of 0, and 100 for GIPRCNT values of -100.
Take `C[C@H]1[C@H](C)CC[C@]2(C(=O)NCC#CCN3CCN(C)CC3)CC[C@]3(C)C(=CC[C@@H]4[C@@]5(C)Cc6c([nH]c7ccccc67)C(C)(C)[C@@H]5CC[C@]43C)[C@H]12`: the growth was 96.3% (inactive).
Regarding `COc1ccc(Cc2cnc(NC(=O)c3ccc4c(c3)OCCO4)s2)cc1`, the growth is 27.9% (inactive).
The figure for `COc1cc2c(-c3cc4c(cc3CNCCc3ccc5c(c3)OCO5)OCO4)cccc2c(OC)c1O` is 79.2% (inactive).
As for `O=C(/C=C(/C=C/c1coc2ccccc12)OB(F)F)/C=C/c1coc2ccccc12`, the figure is 101% (inactive); as for `CCN(CC)c1ccc(C(=O)c2ccccc2)cc1`, 98.2% (inactive).
Take `CCOC(=O)/C(C#N)=C1/NNC(=Nc2cccnc2)S1`: the growth is 100% (inactive).
For the compound `COC(=O)C1=C(C(=O)ON)[C@@H]2C=C[C@@]1([C@@H](Cc1ccccc1)Nc1ccccc1)O2`, the growth is -95.5% (active).
The figure for `COc1cc2nc(-c3ccc(Cl)cc3)cc(OCCCN3CCCCC3)c2cc1OC` is 34% (inactive); for `O=C1c2ccc3c4c(ccc(c24)C(=O)N1CCCNCc1ccccc1)C(=O)N(CCCNCc1ccccc1)C3=O` it is -53.5% (active).
As for `O=S(=O)(NCCCNc1nccc(-c2c(-c3cccc(F)c3)nc3sccn23)n1)c1cccc2ccccc12`, the figure is 34.7% (inactive).
For the compound `COc1cc(OC)cc(C(=O)C[n+]2cccc3cc[nH]c32)c1`, the growth is 101% (inactive).
`O=C(Cc1ccccc1)NNc1nc(Cl)nc(N2CCN(C(c3ccccc3)c3ccccc3)CC2)n1`: the growth was 94.9% (inactive).
As for `CC(C)(C)c1ccc(NS(=O)(=O)c2ccc3nc(NC(=O)c4cnccn4)[nH]c3c2)cc1`, the growth is 39.6% (inactive).
For `CCCNC(=O)Oc1ccc(/C(=C(\C)c2ccccc2)c2ccc(OCCCN(C)C)cc2)cc1`, the growth is 93.3% (inactive).
As for `C/C=C(\C)C(=O)NC1=CC[C@@]2(C)C(=CCC3C2CC[C@@]2(C)C3CC[C@@H]2C(C)N(C)C)C1=O` (stereo not given in full), the figure is 65.6% (inactive).
The figure for `Cc1ccc(C(=O)/C(=C\c2ccc([N+](=O)[O-])cc2)S(=O)Cc2ccc(Cl)cc2)cc1` (stereo not given) is 12.7% (inactive); for `CC(=O)[C@@H]1CC[C@]2(C(N)=O)CC[C@]3(C)[C@H](CC[C@@H]4[C@@]5(C)CCCNC(C)(C)[C@@H]5CC[C@]43C)[C@@H]12` it is 107% (inactive).
Take `COc1ccc(/C=N/NC(=O)c2cnn3c2NC(c2ccccc2)C3)cc1OC` (stereo not given): the growth was 82.6% (inactive).
Consider `COc1cc2c(c(OC)c1OC)CCC(c1cccc(NC(=O)c3cccc(Br)c3)c1)O2` (stereo not given), for which the growth is 94.2% (inactive).
`N#C/C(=C\c1ccc([N+](=O)[O-])s1)c1nc2cc(Br)ccc2s1`: the growth is -56.8% (active).
In the case of `CCN(CC)c1ccc(/C=N/NC(=O)CSc2nc3ccccc3c(=O)n2CCc2ccc(S(N)(=O)=O)cc2)c(O)c1`, the growth is 28.7% (inactive).
The figure for `CC(C)=CCC[C@](C)(O)[C@H]1CC[C@]2(C)[C@@H]1CC[C@@H]1[C@@]3(C)C/C(=C/c4ccccc4)C(=O)C(C)(C)[C@@H]3CC[C@]12C` is 96.3% (inactive); for `N/C(=N\C(N)=N\c1nc2ccccc2s1)c1cccc(Cl)c1` it is 75.5% (inactive); for `COc1ccc(C(=O)c2cc(OC)c(OC)c(OC)c2)cc1O` it is 25.6% (inactive).
The figure for `CCOC(=O)c1cc(C(=O)c2ccc(Br)cc2)n2ccc(/C=C/c3cc[n+](CC(=O)c4ccc(OC)cc4)cc3)cc12` is 93.6% (inactive).
As for `O=C(Cn1c(C(=O)c2ccccc2)nc2ccccc21)c1ccc(F)cc1`, the figure is 95.8% (inactive); as for `O=C1c2ccc3c4c(ccc(c24)C(=O)N1CCCNCc1ccccc1F)C(=O)N(CCCNCc1ccccc1F)C3=O`, -47.1% (active); as for `COc1cc2oc(-c3cccc(C(=O)Nc4ccccc4)c3)cc(=O)c2c(O)c1OC`, 58% (inactive).
Consider `O=[N+]([O-])c1cc(Br)c2cccc3c2c1CC3`, for which the growth was 110% (inactive).
As to `CCOc1ccc(/C=N/Nc2cc(C)nc3ccc(Br)cc23)cc1`, the growth is 96.3% (inactive).
As for `Cn1nc(CC#N)c2c(=N)n(N)cnc21`, the figure is 108% (inactive).
As for `COc1cc(NC(=O)CSc2nc3ccc(C)cc3c(=O)n2Cc2ccccc2)cc(OC)c1OC`, the figure is 38% (inactive).
For the compound `NC(=NCCCOc1ccc(F)cc1)Nc1ccc(I)cc1`, the growth was 73.5% (inactive).
As for `COc1ccc(C(=O)/C=C/c2cc3ccccc3n3nnnc23)cc1`, the figure is 106% (inactive); as for `Oc1ccc(C2c3ccccc3Oc3ccccc32)c2cccnc12`, 7.81% (active); as for `O=C(Nc1ncc(Cc2cc(Cl)ccc2Cl)s1)c1cccs1`, 60.8% (inactive).
The figure for `Oc1ccc(C(c2ccc(O)cc2)c2ccc(Br)cn2)cc1` is 21% (inactive); for `CCc1c2c(nc3ccc(OCc4ccc(B(O)O)cc4)cc13)-c1cc3c(c(=O)n1C2)COC(=O)[C@]3(O)CC` it is -12.6% (active).
The figure for `COc1ccc(CNCCN2C(=O)c3ccc4c5c(ccc(c35)C2=O)C(=O)N(CCNCc2ccc(OC)c(OC)c2OC)C4=O)c(OC)c1OC` is -51.1% (active); for `COc1cc(C2C3CC4CCCC[C@H]4N3[C@@]3(C(=O)Nc4cc(Cl)ccc43)C2C(=O)c2nc3ccccc3[nH]2)cc(OC)c1OC` (stereo not given in full) it is 56.9% (inactive).
